# Experimental data reported in PubChem BioAssay (NCATS).
# Results filed as inconclusive are left out. A call without a number means that no potency is given here. Values without a mark were called inactive. The source made the active and inactive calls. Calls follow the shape of the dose curve; as a rule, active = well fitted inhibition curve with a large enough effect; inconclusive = small, poorly fitted or top-dose-only effect; inactive = flat fitted curve, though single readings scatter.
# Assays:
# CRL-7250 = normal cell line; experiment: Cytotoxic Profiling of Annotated Libraries Using Quantitative High-Throughput Screening (AID 1296008); conditions: Five cell lines viability, CellTiter-Glo ATP luminescence, 48-72 h; max response: stronger effect = lower value; also: potency is read from the fitted curve at half-maximal effect
# Procedure, shortened: (§1)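 Cells exposed to compounds for 48 or 72 hr at 37 degrees Celsius. Viability read as ATP-coupled luminescence with CellTiter-Glo after 10 min at room temperature.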
# HaCat [1] = experiment: as above; conditions: Five cell lines viability, CellTiter-Glo ATP luminescence, 48-72 h; max response: stronger effect = lower value
# Procedure, shortened: as §1
# NIH3T3 = experiment: as above; conditions: Five cell lines viability, CellTiter-Glo ATP luminescence, 48-72 h; max response: stronger effect = lower value
# Procedure, shortened: as §1
# JCK = experiment: qHTS profiling for inhibitors of Plasmodium falciparum proliferation (AID 504749); also: potency is read from the fitted curve at half-maximal effect; conditions: P. falciparum in erythrocytes, SYBR Green DNA, 72 h; series mostly up to 28.7 µM
# Procedure, shortened: (§2)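 Readout was DNA-dye fluorescence from lysed cultures, ex 485/em 535 nm. Parasitized red cells had grown 72 h with compound; data scaled between 0.29 uM artemisinin and DMSO wells and corrected using vehicle-only plates.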
# N140 = experiment: as above; conditions: P. falciparum in erythrocytes, SYBR Green DNA, 72 h; series mostly up to 28.7 µM
# Procedure, shortened: as §2
# P93_24 = experiment: as above; conditions: P. falciparum in erythrocytes, SYBR Green DNA, 72 h; series mostly up to 28.7 µM
# Procedure, shortened: as §2
# P94_40 = experiment: as above; conditions: P. falciparum in erythrocytes, SYBR Green DNA, 72 h; series mostly up to 28.7 µM
# Procedure, shortened: as §2
# PAD = experiment: as above; conditions: P. falciparum in erythrocytes, SYBR Green DNA, 72 h; series mostly up to 28.7 µM
# Procedure, shortened: as §2
# PC15 = experiment: as above; conditions: P. falciparum in erythrocytes, SYBR Green DNA, 72 h; series mostly up to 28.7 µM
# Procedure, shortened: as §2
# PC26 = experiment: as above; conditions: P. falciparum in erythrocytes, SYBR Green DNA, 72 h; series mostly up to 28.7 µM
# Procedure, shortened: as §2
# PC49 = experiment: as above; conditions: P. falciparum in erythrocytes, SYBR Green DNA, 72 h; series mostly up to 28.7 µM
# Procedure, shortened: as §2
# SC27B = experiment: as above; conditions: P. falciparum in erythrocytes, SYBR Green DNA, 72 h; series mostly up to 28.7 µM
# Procedure, shortened: as §2
# TAB109 = experiment: as above; conditions: P. falciparum in erythrocytes, SYBR Green DNA, 72 h; series mostly up to 28.7 µM
# Procedure, shortened: as §2
# TAB113 = experiment: as above; conditions: P. falciparum in erythrocytes, SYBR Green DNA, 72 h; series mostly up to 28.7 µM
# Procedure, shortened: as §2
# TAB165 = experiment: as above; conditions: P. falciparum in erythrocytes, SYBR Green DNA, 72 h; series mostly up to 28.7 µM
# Procedure, shortened: as §2
# KB-3-1 = experiment: Cytotoxic Profiling of Annotated Libraries Using Quantitative High-Throughput Screening (AID 1296008); conditions: Five cell lines viability, CellTiter-Glo ATP luminescence, 48-72 h; max response: stronger effect = lower value; also: potency is read from the fitted curve at half-maximal effect
# Procedure, shortened: as §1
# W2 = experiment: qHTS profiling for inhibitors of Plasmodium falciparum proliferation (AID 504749); also: potency is read from the fitted curve at half-maximal effect; conditions: P. falciparum in erythrocytes, SYBR Green DNA, 72 h; series mostly up to 28.7 µM
# Procedure, shortened: as §2
# HACAT [2] = experiment: qHTS assay to identify novel small-molecules to repurpose for Merkel cell carcinoma treatment (AID 1296009); conditions: MCC and control cell lines, CellTiter-Glo viability, 72 h; at 44.8 µM (top of the series) unless noted
# Procedure, shortened: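 Cells were incubated with compound for 72 hr at 37 degree celsius before CellTiter-Glo addition. Luminescence was normalized with no-cell wells as full cytotoxicity and DMSO as baseline.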
# Also: nearly all actives have a fitted effect of over 60% in size.
structure (smiles),measurement,setting,value
C[C@]12CCC(=O)C=C1[C@@H]1C[C@@H]1[C@H]1[C@@H]3[C@@H]4C[C@@H]4[C@@]4(CCC(=O)O4)[C@@]3(C)CC[C@@H]12,outcome,CRL-7250,inactive
same,max response,HaCat [1],-9.08%
same,max response,NIH3T3,-5.26%
O=C(Nc1ccc(Oc2ccc(Cl)cc2)c(Cl)c1)c1cc(I)cc(I)c1O,Potency,JCK,inactive
same,Potency,N140,inactive
same,Potency,P93_24,inactive
same,Potency,P94_40,inactive
same,Potency,PAD,inactive
same,Potency,PC15,inactive
same,Potency,PC26,inactive
same,Potency,PC49,inactive
same,Potency,SC27B,inactive
same,Potency,TAB109,inactive
same,Potency,TAB113,inactive
same,max response,CRL-7250,-12.5%
same,max response,HaCat [1],1.19%
same,max response,NIH3T3,0.252%
C=C(CC)C(=O)c1ccc(OCC(=O)O)c(Cl)c1Cl,Potency,TAB113,14.1 µM (active)
same,Potency,TAB165,12.6 µM (active)
same,max response,CRL-7250,-16.5%
same,max response,HaCat [1],-11.5%
same,max response,KB-3-1,-0.176%
same,max response,NIH3T3,-16.2%
O=C1[C@H]2CCCC[C@H]2C(=O)N1CCCCN1CCN(c2nsc3ccccc23)CC1,Potency,JCK,inactive
same,Potency,N140,inactive
same,Potency,P94_40,inactive
same,Potency,PAD,inactive
same,Potency,PC49,inactive
same,Potency,SC27B,inactive
same,Potency,TAB109,inactive
same,Potency,TAB113,inactive
same,Potency,W2,15.1 µM (active)
same,outcome,CRL-7250,inactive
same,max response,HaCat [1],-5.6%
same,max response,KB-3-1,2.4%
same,max response,NIH3T3,2.44%
C=C1C(=C/C=C2\CCC[C@]3(C)[C@@H]([C@H](C)/C=C/[C@@H](O)C4CC4)CC[C@@H]23)C[C@@H](O)C[C@@H]1O,outcome,CRL-7250,inactive
same,outcome,HaCat [1],inactive
same,max response,KB-3-1,29.7%
same,max response,NIH3T3,-35.8%
same,outcome,HACAT [2],inactive
CCCOC(C(=O)OC1CCN(C)CC1)(c1ccccc1)c1ccccc1,Potency,PAD,inactive
same,Potency,PC49,inactive
same,Potency,W2,6.01 µM (active)
same,max response,CRL-7250,-3.11%
same,max response,HaCat [1],-26.2%
same,max response,NIH3T3,4.34%
Cc1ccc(O)c2ncccc12,Potency,JCK,inactive
same,Potency,P93_24,inactive
same,Potency,PAD,inactive
same,Potency,PC15,inactive
same,Potency,PC26,inactive
same,Potency,PC49,inactive
same,Potency,SC27B,inactive
same,max response,CRL-7250,-10.3%
same,max response,HaCat [1],2.26%
CCCCCC=CCC=CCCCCCCCC(=O)OCC,Potency,JCK,inactive
same,Potency,N140,inactive
same,Potency,P93_24,inactive
same,Potency,P94_40,inactive
same,Potency,PAD,inactive
same,Potency,PC15,inactive
same,Potency,PC26,inactive
same,Potency,PC49,inactive
same,Potency,SC27B,inactive
same,Potency,TAB109,inactive
same,Potency,TAB113,inactive
same,Potency,TAB165,inactive
same,Potency,W2,inactive
same,max response,CRL-7250,-11.8%
same,outcome,HaCat [1],inactive
same,max response,KB-3-1,-4.13%
same,outcome,NIH3T3,inactive
same,outcome,HACAT [2],inactive
Oc1ccc(Cl)c2cccnc12,Potency,JCK,inactive
same,Potency,N140,inactive
same,Potency,P93_24,inactive
same,Potency,P94_40,inactive
same,Potency,PAD,inactive
same,Potency,PC15,inactive
same,Potency,PC26,inactive
same,Potency,PC49,inactive
same,Potency,SC27B,inactive
same,Potency,TAB109,inactive
same,Potency,TAB113,inactive
same,Potency,TAB165,inactive
same,outcome,CRL-7250,inactive
same,outcome,HaCat [1],inactive
same,max response,KB-3-1,-11.9%
same,outcome,HACAT [2],inactive
c1ccc(CNCCNCc2ccccc2)cc1,Potency,JCK,inactive
same,Potency,PC49,3.55 µM (active)
same,Potency,W2,4.26 µM (active)
same,max response,CRL-7250,-8.49%
same,outcome,HaCat [1],inactive
same,max response,KB-3-1,-3.68%
same,outcome,HACAT [2],inactive
CCN(CCCc1ccccc1)CCCc1ccccc1,Potency,JCK,inactive
same,Potency,PAD,inactive
same,Potency,PC15,inactive
same,Potency,PC26,inactive
same,Potency,PC49,inactive
same,Potency,SC27B,inactive
same,Potency,W2,1.28 µM (active)
same,outcome,CRL-7250,inactive
same,max response,HaCat [1],0.9%
same,max response,KB-3-1,-18.5%
COC1=CC(=O)C[C@@H](C)[C@]12Oc1c(Cl)c(OC)cc(OC)c1C2=O,Potency,JCK,inactive
same,Potency,N140,inactive
same,Potency,P93_24,inactive
same,Potency,P94_40,inactive
same,Potency,PAD,inactive
same,Potency,PC15,inactive
same,Potency,PC26,inactive
same,Potency,PC49,inactive
same,Potency,SC27B,inactive
same,Potency,TAB109,inactive
same,Potency,TAB113,inactive
same,Potency,TAB165,inactive
same,Potency,W2,inactive
same,outcome,CRL-7250,inactive
same,Potency,HaCat [1],23.7 µM (active)
same,max response,KB-3-1,-57.5%
CN(C/C=C/c1ccccc1)Cc1cccc2ccccc12,Potency,CRL-7250,26.6 µM (active)
same,Potency,HaCat [1],21.1 µM (active)
same,max response,KB-3-1,4.5%
CC(=O)c1ccc2c(c1)N(CCCN1CCC(CCO)CC1)c1ccccc1S2,Potency,JCK,inactive
same,Potency,N140,inactive
same,Potency,P94_40,inactive
same,Potency,PAD,inactive
same,Potency,PC15,inactive
same,Potency,PC49,inactive
same,Potency,SC27B,inactive
same,Potency,TAB109,inactive
same,Potency,TAB113,inactive
same,Potency,TAB165,inactive
same,Potency,W2,1.02 µM (active)
same,max response,CRL-7250,-7.11%
same,outcome,HaCat [1],inactive
same,max response,KB-3-1,-5.25%
same,outcome,HACAT [2],inactive
c1ccc(OCc2ccc(CCCN3CCOCC3)cc2)cc1,Potency,JCK,inactive
same,Potency,N140,inactive
same,Potency,P93_24,inactive
same,Potency,P94_40,inactive
same,Potency,PAD,inactive
same,Potency,PC15,inactive
same,Potency,SC27B,inactive
same,Potency,TAB109,inactive
same,Potency,TAB113,inactive
same,Potency,TAB165,inactive
same,max response,CRL-7250,-18%
same,max response,HaCat [1],1.82%
same,max response,KB-3-1,2.12%
CC(=O)Oc1ccc(C(c2ccc(OC(C)=O)cc2)c2ccccn2)cc1,Potency,N140,inactive
same,Potency,P93_24,inactive
same,Potency,P94_40,inactive
same,Potency,PAD,inactive
same,Potency,PC15,inactive
same,Potency,PC26,inactive
same,Potency,PC49,7.08 µM (active)
same,Potency,SC27B,inactive
same,Potency,TAB109,inactive
same,Potency,TAB113,inactive
same,Potency,TAB165,inactive
same,Potency,W2,inactive
same,max response,CRL-7250,-7.93%
same,max response,HaCat [1],-0.175%
same,max response,KB-3-1,-5.6%
same,max response,NIH3T3,-2.66%
CC(=O)N/N=C/c1ccc([N+](=O)[O-])o1,Potency,N140,12.6 µM (active)
same,Potency,PC26,inactive
same,Potency,PC49,inactive
same,Potency,TAB109,6.31 µM (active)
same,Potency,TAB165,12.6 µM (active)
same,max response,CRL-7250,-0.507%
same,outcome,HaCat [1],inactive
same,max response,KB-3-1,-2.33%
same,outcome,HACAT [2],inactive
CC(=O)Oc1ccc2c(c1)CC[C@@H]1[C@@H]2CC[C@]2(C)[C@@H](O)CC[C@@H]12,max response,CRL-7250,-2.1%
same,max response,HaCat [1],-1.57%
same,max response,NIH3T3,2.78%
CC1(C)O[C@@H]2C[C@H]3[C@@H]4CCC5=CC(=O)CC[C@]5(C)[C@@]4(F)[C@@H](O)C[C@]3(C)[C@]2(C(=O)CCl)O1,max response,CRL-7250,2.38%
same,outcome,HaCat [1],inactive
same,max response,KB-3-1,33.4%
same,max response,NIH3T3,-10.1%
same,outcome,HACAT [2],inactive
COc1cc(C=C2CCC/C(=C\c3ccc(O)c(OC)c3)C2=O)ccc1O,Potency,CRL-7250,15 µM (active)
same,Potency,NIH3T3,16.8 µM (active)
